Test results reported in the supplement of paper PMC8728848.
Only a selection was taken, and the strongest signals are over-represented in it overall.

Tests used:
Assay in all cases: glycan array binding signal (z-score within array); higher = stronger binding
Settings in all cases: glycan notation: IUPAC condensed, linker removed
[1] = system: Fuc(a1-2)[GalNAc(a1-3)]Gal(b1-3)GlcNAc
Method in brief: (§1)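 The binding signal is a Z-score computed within each array and averaged over linkers. Arrays of the same protein sequence at different concentrations or buffers were also averaged together. Data originate from 3228 arrays in the Consortium for Functional Glycomics database, kept only where the protein sequence was available.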

[2] = system: Fuc(a1-2)[GalNAc(a1-3)]Gal(b1-3)GlcNAc(b1-2)Man(a1-3)[Fuc(a1-2)[GalNAc(a1-3)]Gal(b1-3)GlcNAc(b1-2)Man(a1-6)]Man(b1-4)GlcNAc(b1-4)GlcNAc
Method in brief: as §1

[3] = system: Fuc(a1-2)[GalNAc(a1-3)]Gal(b1-3)GlcNAc(b1-2)Man(a1-3)[Fuc(a1-2)[GalNAc(a1-3)]Gal(b1-3)GlcNAc(b1-2)Man(a1-6)]Man(b1-4)GlcNAc(b1-4)[Fuc(a1-6)]GlcNAc
Method in brief: as §1

[4] = system: Fuc(a1-2)[Gal(a1-3)]Gal(b1-4)[Fuc(a1-3)]GlcNAc
Method in brief: as §1

[5] = system: Fuc(a1-2)[GalNAc(a1-3)]Gal(b1-3)GalNAc(a1-3)[Fuc(a1-2)]Gal(b1-4)GlcNAc
Method in brief: as §1

[6] = system: Fuc(a1-2)[GalNAc(a1-3)]Gal(b1-4)GlcNAc(b1-2)Man(a1-3)[Fuc(a1-2)[GalNAc(a1-3)]Gal(b1-4)GlcNAc(b1-2)Man(a1-6)]Man(b1-4)GlcNAc(b1-4)[Fuc(a1-6)]GlcNAc
Method in brief: as §1

[7] = system: Fuc(a1-2)[Gal(a1-3)]Gal(b1-4)[Fuc(a1-3)]Glc
Method in brief: as §1

[8] = system: Fuc(a1-2)[Gal(a1-4)]Gal(b1-4)GlcNAc
Method in brief: as §1

[9] = system: Fuc(a1-2)[GalNAc(a1-3)]Gal(b1-3)GalNAc(b1-3)Gal(a1-4)Gal(b1-4)Glc
Method in brief: as §1

[10] = system: Fuc(a1-2)[GalNAc(a1-3)]Gal(b1-4)GlcNAc(b1-2)Man(a1-3)[Fuc(a1-2)[GalNAc(a1-3)]Gal(b1-4)GlcNAc(b1-2)Man(a1-6)]Man(b1-4)GlcNAc(b1-4)GlcNAc
Method in brief: as §1

GspB (Streptococcus gordonii), Q939N5
glycan array binding signal (z-score) [1]: 0.192

LcI (Legionella pneumophila)
glycan array binding signal (z-score) [2]: -0.301 | glycan array binding signal (z-score) [3]: -0.427

AgI/IIC123-GFP (Streptococcus mutans)
glycan array binding signal (z-score) [4]: -0.047 | glycan array binding signal (z-score) [5]: -0.259 | glycan array binding signal (z-score) [6]: -0.549

Epa22
glycan array binding signal (z-score) [7]: -0.341 | glycan array binding signal (z-score) [8]: 1.84 | glycan array binding signal (z-score) [9]: -0.54

Actinohivin (Actinomycete K97)
glycan array binding signal (z-score) [3]: 0.857 | glycan array binding signal (z-score) [10]: -0.143

AgI/II Vhelical-GFP (Streptococcus mutans)
glycan array binding signal (z-score) [7]: -0.293 | glycan array binding signal (z-score) [3]: -0.218 | glycan array binding signal (z-score) [6]: -0.212

SiiE (Salmonella typhimurium), A0A0H3NVH0
glycan array binding signal (z-score) [4]: -0.019
